In PubChem BioAssay AID493240 (Broad Institute, 2011):
The whole screen tested about 1,300 compounds, of which about 270 (21%) were called active. The rule behind the calls is not given here. The list is a sample of the results. Entries with a potency or affinity are not part of this list.

Test: cytotoxicity in parental SK-MEL-5 melanoma cells – cell-based, CellTiter-Glo, cherry-picked, set 3, orthogonal assay for MITF inhibitor project, dose response (AID 493240)
Details: SK-MEL-5 viability, ATP luminescence (CellTiter-Glo), 24 h; series mostly up to 35 µM

SMILES	outcome
CCOC(=O)c1sc(NC(=O)Nc2ccc(Cl)cc2)nc1C	inactive
O=C(NC1CCCCC1)c1cc2cc(Br)ccc2o1	inactive
C=CCOc1ccc(/C=C/C(C)=N\O)cc1	inactive
Cc1cc(C)c(C#N)c(SCc2nnc(-c3ccccc3)o2)n1	inactive
COc1ccc2nc(C)cc(SCC(=O)N/N=C/c3ccc(O)cc3O)c2c1	inactive
O=C(CNC(=O)c1ccc(Br)cc1)c1ccccc1	inactive
Nc1ccc(Oc2cccc(Oc3ccc(N)cc3)c2)cc1	inactive
O=C(Nc1cc(-c2nc3ncccc3o2)ccc1Cl)c1ccc([N+](=O)[O-])o1	inactive
COc1ccc(C[C@H]2CN3C(=NC[C@@H]3C(C)C)N2CCNC(=O)c2ccc(C)c(Br)c2)cc1	inactive
CCOc1ccc(C(=O)Nc2cccc(C(=O)O)c2C)cc1Cl	inactive
COc1cccc(C(=O)Oc2c(CN3CCOCC3)cc(Cl)c3cccnc23)c1	inactive
O=C(N/N=C/c1ccc([N+](=O)[O-])s1)c1ccccc1Br	inactive
Cc1onc(-c2ccccc2)c1C(=O)N/N=C/c1ccc([N+](=O)[O-])s1	inactive
Cc1ccccc1C(=O)N/N=C/c1ccc([N+](=O)[O-])s1	inactive
O=C(CNC(=O)c1cccc(F)c1)N/N=C/c1ccc([N+](=O)[O-])s1	inactive
CCOc1ccc(NC(=O)CCC(=O)N/N=C/c2ccc([N+](=O)[O-])s2)cc1	inactive
O=C(N/N=C/c1ccc([N+](=O)[O-])s1)c1ccccc1	inactive
O=C(N/N=C/c1ccc([N+](=O)[O-])s1)c1cccc(Br)c1	inactive
CC(=O)c1ccc(S(=O)(=O)N2CCN(C(=O)/C=C/c3ccc4ccccc4n3)CC2)cc1	inactive
CN(C)c1ccc(/C=N/N2CCN(c3ccccn3)CC2)cc1	inactive
CC(=O)Nc1nc(C)c(-c2csc(Nc3cccc(C(C)=O)c3)n2)s1	inactive
O=C(O)c1ccccc1C(=O)Nc1ccc(Oc2cccc3ccccc23)cc1	inactive
O=C(Nc1ccc(N2CCOCC2)c(Cl)c1)c1cccc(F)c1	inactive
O=C(CNC(=O)c1ccccc1)N/N=C/c1ccc([N+](=O)[O-])s1	inactive

SMILES	outcome
O=C(Cc1ccccc1)NCC(=O)N/N=C/c1ccc([N+](=O)[O-])s1	inactive
CCCN1C(=O)c2ccc(C(=O)Nc3cc(C)ccc3O)cc2C1=O	inactive
Cc1cc(C)c2c(N)c(C(=O)N/N=C/c3ccccc3)sc2n1	inactive
Cc1c(Cl)c([N+](=O)[O-])nn1Cc1ccc(C(=O)N/N=C\c2cc(Cl)ccc2O)o1	inactive
O=C(N/N=C\c1cc(Cl)ccc1O)c1ccc(S(=O)(=O)N2CCCCC2)cc1	inactive
O=C(Nc1cccc(S(=O)(=O)N2CCCCC2)c1)c1ccc([N+](=O)[O-])o1	inactive
O=C(CCl)Nc1cccc(S(=O)(=O)NC2=NCCCCC2)c1	inactive
O=C(Nc1ccc(S(=O)(=O)N2CCCCCC2)cc1)c1[nH]ncc1[N+](=O)[O-]	inactive
COc1ccc(NS(=O)(=O)c2cc(NC(=O)CNC(=O)c3cccc(OC)c3)ccc2C)cc1	inactive
O=C(CSc1nnnn1-c1ccc(O)cc1)Nc1cccc(S(=O)(=O)N2CCCC2)c1	inactive
Cc1cccc(NC(=O)Cc2ccc(Br)cc2)n1	inactive
Cc1ccc(Nc2nnc(-c3ccccc3N)o2)cc1C	inactive
COc1ccc(NC(=O)C2COc3ccccc3O2)cc1 (stereo unspecified)	inactive
Cn1nnnc1Sc1ncnc2scc(-c3cccs3)c12	inactive
Cc1csc(NC(=O)Cc2c(F)cccc2Cl)n1	inactive
CC1(C)CC(=O)C=C(NC2=CC3OC(c4ccccc4)OCC3OC2=O)C1 (stereo unspecified)	inactive
O=[N+]([O-])/C=C\c1ccc(N2CCCC2)c(F)c1	inactive
O=C(NCc1cccs1)c1nc2c(nnn2Cc2ccccc2Cl)c(=O)[nH]1	inactive
COc1ccc(C2C(C#N)=C(N)Oc3c2oc(CO)cc3=O)cc1 (stereo unspecified)	inactive
O=C(O)c1ccc(N/N=C/c2ccc3nccnc3c2)cc1	inactive
COc1cc([N+](=O)[O-])cc(/C=N/NC(=O)c2ccc(NC(=O)c3ccc(C)cc3)cc2)c1O	inactive
CCN1CCN(c2ccc(S(=O)(=O)N3CCOCC3)cc2NC(=O)/C=C/c2ccc([N+](=O)[O-])cc2)CC1	inactive
CCN1CCN(c2ccc(S(=O)(=O)N3CCCCC3)cc2NC(=O)/C=C/c2ccc([N+](=O)[O-])cc2)CC1	inactive
O=C(NC1CCCC(C(F)(F)F)C1)c1ccc([N+](=O)[O-])o1 (stereo unspecified)	inactive

SMILES	outcome
COc1cccc(-c2ccc3c(N)c(C(=O)NC4CC4)sc3n2)c1	inactive
CC(Oc1cccc(Br)c1)C(=O)NNC(=O)c1ccccn1 (stereo unspecified)	inactive
C/C(=N\NC(=O)C(c1ccccc1)c1ccccc1)c1ccccn1	inactive
CC1CCN(c2ccc(NC(=O)c3cccnc3)cc2)CC1	inactive
COC(=O)c1ccc(/C=N/Nc2nc(C)c(C)s2)cc1	inactive
CS/C(N)=N/N=C/c1ccc2c(c1)OCO2	inactive
COc1cc2c(cc1OC)C(C)N(S(=O)(=O)c1cnc(Cl)c(Cl)c1)CC2 (stereo unspecified)	inactive
COc1cc(CN2CCC(C(N)=O)CC2)ccc1OCc1ccccc1	inactive
CCOc1ccc(N/C=C/C(=O)c2ccc(OC)c(OC)c2)cc1	inactive
N/C(=N\OC(=O)c1ccc(Cl)cc1Cl)c1ccncc1	inactive
O=C1CN(c2ccccc2)C(=S)N1C(=O)c1ccccc1	inactive
O=C1C=CC(=C(c2ccc(O)cc2)c2ccc(O)cc2)C=C1	inactive
COc1ccccc1-c1cc(C(F)(F)F)nc(S(C)(=O)=O)n1	inactive
COC(=O)CCS(=O)(=O)c1nc(-c2ccccc2)cc(C(F)(F)F)n1	inactive
N=C1C(c2nc3ccccc3[nH]2)=C(O)CN1C1CCCCC1	inactive
Cc1ccc(C(=O)Nc2ccccc2Cl)cc1	inactive
Cc1cc(C(=O)CCl)c(C)n1CCc1ccc(F)cc1	inactive
Cc1ccc2nc(NC(=O)CSCC(=O)OCC(=O)c3ccccc3)sc2c1	inactive
CCCCN=C(C)c1c(O)c2ccccc2oc1=O	inactive
Cc1oc(=O)c(NC(=O)c2ccccc2)cc1C(=O)c1ccccc1	inactive
O=C(Nc1ccc(Cl)cc1)Nc1cccc(C(=O)O)c1	inactive
COc1ccc(NC(=O)NC(=O)c2ccccc2)cc1	inactive
Cc1ccc(NC(=O)c2ccccc2)cc1	inactive
COc1ccc(COC(=O)c2cc([N+](=O)[O-])ccc2N2CCOCC2)cc1F	inactive

SMILES	outcome
CN(C)c1ccc(/C=C/c2cccc[n+]2[O-])cc1	inactive
Cc1ccc(NC(=O)Cc2noc3ccccc23)cc1	inactive
CC(=NNc1nc2ccccc2o1)c1cc2ccccc2cn1	inactive
COC(=O)c1ccc(COc2ccc3c(c2)CCC3)o1	inactive
Fc1ccc(-c2nnc(-c3ccc(F)cc3)o2)cc1	inactive
COc1cccc(-c2nnc3sc(-c4cccs4)nn23)c1	inactive
Nc1ncnc(Sc2ncccn2)c1[N+](=O)[O-]	inactive
O=C(CSc1ccccn1)c1ccc2c(c1)OCO2	inactive
O=C(CCl)N1CCN(S(=O)(=O)c2ccc3c(c2)CCC3)CC1	inactive
O=C(Nc1nc(-c2ccccn2)cs1)c1ccc([N+](=O)[O-])o1	inactive
N#C/C(=C(/O)CCl)c1nc2ccccc2[nH]1	inactive
C/C(=C\c1ccccc1)C(=O)Nc1ccc(Cl)cn1	inactive
COc1cc(SC)ccc1C(=O)NCCOc1ccccc1Cl	inactive
CCn1c(=O)c(C(=O)NCc2ccccc2Cl)c(O)c2ccccc21	inactive
COCCNC(=O)c1cc2sc3ccccc3c2s1	inactive
O=c1nc(N/N=C/c2ccccn2)cn[nH]1	inactive
Cc1ccc(NC(=O)Nc2ccccc2)nc1	inactive
O=C(CCl)N(c1ccccc1)c1c[nH]c2ccccc12	inactive
FC(F)(F)c1cc(CCN2CCNC[C@@H]2Cc2ccccc2)cc(C(F)(F)F)c1	inactive
CCSc1ccccc1C(=O)n1nnc2ccccc21	inactive
Cc1cc(C(=O)COc2cccnc2[N+](=O)[O-])c(C)n1-c1ccccc1	inactive
Cc1cc(C)c2ccc(N)nc2c1O	inactive
Cc1cc(C(F)(F)F)c2c(N)c(C(=O)Nc3cc(C)on3)sc2n1	inactive
O=C(Cn1cnc2c(oc3ccccc32)c1=O)c1ccccc1	inactive

SMILES	outcome
Cc1nc(C)c(C(=O)N/N=C/c2cc(Br)ccc2O)s1	inactive
CCCCNc1nc(=S)n(-c2ccccc2)c(C)c1C(C)=O	inactive
COCCn1c(C)cc(C(=O)COC(=O)c2ccccc2Br)c1C	inactive
CCC(=O)NCCc1nc2cc(NC(=O)c3cccc([N+](=O)[O-])c3)ccc2n1C	inactive
CC(C)(C)c1ccc(/C=N/Nc2ccc(C(=O)O)cc2)cc1	inactive
Cc1ccc(/C=N/Nc2ccc(C(=O)O)cc2)s1	inactive
COc1cccc(CNc2nc3ccccc3n2C)c1O	inactive
CC(=O)N(c1nnc(-c2cccc(C)c2)s1)C1CCCC1	inactive
CCOC(=O)c1ccc2nc(C)c(CCC(C)=O)c(Cl)c2c1	inactive
O=S(=O)(c1ccc(Cl)cc1)N1CCN(Cc2ccc(O)c3ncccc23)CC1	inactive
CCCOCc1ccc(O)c2ncccc12	inactive
O=C(CSC(=S)N1CCCCC1)c1c(F)cccc1F	inactive
c1ccc(Cc2cc(-c3ccccc3)on2)cc1	inactive
COc1cc2c(c(OC)c1OC)-c1ccc(OC)c(=O)cc1C(NC(C)=O)CC2 (stereo unspecified)	inactive
CCN1c2ccccc2NC2C1C(C(C)=O)C(=O)N2c1ccc(Cl)cc1 (stereo unspecified)	inactive
COc1cnc(-c2ccccn2)nc1NC(C)C	inactive
N#CCSc1nc2ccccc2c2nc3ccccc3n12	inactive
Cc1ccc(SCc2cn3cc(Cl)ccc3n2)cc1	inactive
CC(=O)Nc1ccc(S(=O)(=O)N2CCn3cccc3C2C)cc1 (stereo unspecified)	inactive
CN1CCN(C2=C(NS(=O)(=O)c3cccs3)C(=O)c3ccccc3C2=O)CC1	inactive
